Data taken from PubChem BioAssay (EPA / NIEHS).
Calls of active or inactive are those of the source. How the source made its calls: active means hit-call score of the fitted dose curve at least 0.9, where 1 is the maximum; inactive means score below 0.9.

Columns and labels:
[1] = read-out: Matrix Metallopeptidase 1 (MMP1), MMP1 (gene 4312); assay: BSK_hDFCGF_MMP1: BioMAP Diversity Plus: hDFCGF Assay for Matrix Metallopeptidase 1 (MMP1) Biomarker Activity (AID 2283064); details: primary human foreskin fibroblasts; actives raise or lower the signal
Summary of the method: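 ELISA read-out of MMP1 from human foreskin fibroblasts (primary skin cells), 24 h post-dose. Gain or loss of signal was fitted bidirectionally versus DMSO negative control; cytotoxicity was checked by SRB in parallel cultures.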

[2] = read-out: Plasminogen activator inhibitor-1 (PAI1), SERPINE1 (gene 5054); assay: BSK_hDFCGF_PAI1: BioMAP Diversity Plus: hDFCGF Assay for Plasminogen activator inhibitor-1 (PAI1) Biomarker Activity (AID 2283066); details: primary human foreskin fibroblasts; actives raise or lower the signal
Summary of the method: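 PAI-1 levels in human dermal foreskin fibroblasts were quantified by ELISA 24 h after dosing, with gain or loss analysed against DMSO. Overt cytotoxicity was checked by sulforhodamine B total-protein staining in parallel cultures.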

[3] = read-out: Intercellular Adhesion Molecule 1 (ICAM1), ICAM1 (gene 3383); assay: BSK_KF3CT_ICAM1: BioMAP Diversity Plus: KF3CT Assay for Intercellular Adhesion Molecule 1 (ICAM1) Biomarker Activity (AID 2283067); details: primary human keratinocytes with fibroblasts; actives raise or lower the signal
Summary of the method: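 Human keratinocyte–foreskin fibroblast co-culture was treated for 24 h. Cell-surface ICAM-1 was quantified by ELISA, fitted bidirectionally relative to DMSO. Cytotoxicity was checked in parallel cultures by SRB total-protein staining.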

[4] = read-out: Interferon-gamma inducible Protein 10 (IP10), CXCL10 (gene 3627); assay: BSK_KF3CT_IP10: BioMAP Diversity Plus: KF3CT Assay for Interferon-gamma inducible Protein 10 (IP10) Biomarker Activity (AID 2283068); details: primary human keratinocytes with fibroblasts; actives raise or lower the signal
Summary of the method: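 Signal is secreted/surface IP-10 by ELISA in a human primary skin co-culture of keratinocytes and foreskin fibroblasts, taken 24 h post-dosing; DMSO served as negative control.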

[5] = BSK_KF3CT_SRB: Viability Assessment in the BioMAP Diversity Plus: KF3CT Assay (AID 2283069); details: primary human keratinocytes with fibroblasts
Summary of the method: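 SRB read-out at 560 nm (0.1% stain, TCA-fixed cells) gauges overt cytotoxicity in a human skin keratinocyte–fibroblast co-culture 24 h post-dosing. Signal change was fitted bidirectionally relative to DMSO control.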

[6] = read-out: Interleukin-1 alpha (IL1a), IL1A (gene 3552); assay: BSK_KF3CT_IL1a: BioMAP Diversity Plus: KF3CT Assay for Interleukin-1 alpha (IL1a) Biomarker Activity (AID 2283070); details: primary human keratinocytes with fibroblasts; actives raise or lower the signal
Summary of the method: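 Primary skin co-culture (keratinocytes, foreskin fibroblasts), 24 h exposure; ELISA for IL-1a; bidirectional curve fit vs DMSO.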

[7] = read-out: TIMP metallopeptidase inhibitor 2 (TIMP2), TIMP2 (gene 7077); assay: BSK_KF3CT_TIMP2: BioMAP Diversity Plus: KF3CT Assay for TIMP metallopeptidase inhibitor 2 (TIMP2) Biomarker Activity (AID 2283071); details: primary human keratinocytes with fibroblasts; actives raise or lower the signal
Summary of the method: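 TIMP-2 measured by ELISA at 24 h in human keratinocyte/fibroblast primary co-cultures exposed to chemicals. Both increases and decreases were fitted against DMSO. Parallel cultures were stained with SRB for total protein as an overt-cytotoxicity check.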

[8] = read-out: Transforming growth factor beta 1 (TGFb1), TGFB1 (gene 7040); assay: BSK_KF3CT_TGFb1: BioMAP Diversity Plus: KF3CT Assay for Transforming growth factor beta 1 (TGFb1) Biomarker Activity (AID 2283072); details: primary human keratinocytes with fibroblasts; actives raise or lower the signal
Summary of the method: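 ELISA quantifies TGF-b1 at 24 h post-dose in a primary human skin co-culture of keratinocytes and fibroblasts, with gain or loss judged against DMSO. Parallel SRB total-protein staining flags overt cytotoxicity.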

[9] = read-out: C-C motif chemokine 2 (Homo sapiens) (UniProt P13500); assay: BSK_KF3CT_MCP1: BioMAP Diversity Plus: KF3CT Assay for Monocyte Chemoattractant Protein 1 (MCP1/CCL2) Biomarker Activity (AID 2283073); details: primary human keratinocytes with fibroblasts; actives raise or lower the signal
Summary of the method: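 Human keratinocyte–foreskin fibroblast co-culture; MCP-1 measured by ELISA 24 h after dosing. Bidirectional fit vs DMSO; cytotoxicity tracked by SRB total protein in parallel cultures.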

[10] = read-out: Matrix Metallopeptidase 9 (MMP9), MMP9 (gene 4318); assay: BSK_KF3CT_MMP9: BioMAP Diversity Plus: KF3CT Assay for Matrix Metallopeptidase 9 (MMP9) Biomarker Activity (AID 2283074); details: primary human keratinocytes with fibroblasts; actives raise or lower the signal;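 on AC50: MMP9 protein level quantified by ELISA in the co-culture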
Summary of the method: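 ELISA read-out of MMP-9 at 24 h post-dosing in a co-culture of human skin keratinocytes and foreskin fibroblasts. Gain or loss of signal was fitted in both directions against DMSO.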

[11] = read-out: urokinase plasminogen activator (uPA), PLAU (gene 5328); assay: BSK_KF3CT_uPA: BioMAP Diversity Plus: KF3CT Assay for urokinase plasminogen activator (uPA) Biomarker Activity (AID 2283075); details: primary human keratinocytes with fibroblasts; actives raise or lower the signal
Summary of the method: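 Skin co-culture (keratinocytes + foreskin fibroblasts), human primary; 24 h post-dose; uPA by ELISA; gain/loss fit vs DMSO baseline.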

[12] = read-out: CD40, CD40 (gene 958); assay: BSK_LPS_CD40: BioMAP Diversity Plus: LPS Assay for CD40 Biomarker Activity (AID 2283076); details: primary human HUVEC with PBMC; actives raise or lower the signal
Summary of the method: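 HUVEC plus PBMC co-culture stimulated with LPS; CD40 quantified by ELISA 24 h after compound dosing. Fitting was bidirectional relative to DMSO. SRB staining of parallel cultures flagged overt cytotoxicity.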

[13] = read-out: E-selectin (Homo sapiens) (UniProt P16581); assay: BSK_LPS_Eselectin: BioMAP Diversity Plus: LPS Assay for Eselectin Biomarker Activity (AID 2283077); details: primary human HUVEC with PBMC; actives raise or lower the signal
Summary of the method: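 Human umbilical vein endothelial cells co-cultured with PBMC under LPS stimulation; cell-surface E-selectin measured by ELISA 24 h after dosing. Change in either direction versus DMSO, with SRB total-protein staining in parallel cultures for cytotoxicity.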

[14] = read-out: Interleukin-8 (IL8), CXCL8 (gene 3576); assay: BSK_LPS_IL8: BioMAP Diversity Plus: LPS Assay for Interleukin-8 (IL8) Biomarker Activity (AID 2283078); details: primary human HUVEC with PBMC; actives raise or lower the signal
Summary of the method: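 Human umbilical vein endothelial cells co-cultured with PBMC, LPS-stimulated, exposed to compound for 24 h. IL-8 quantified by ELISA; fitted in both directions against DMSO, with SRB total-protein staining of parallel cultures for cytotoxicity.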

[15] = BSK_LPS_SRB: Viability Assessment in the BioMAP Diversity Plus: LPS Assay (AID 2283079); details: primary human HUVEC with PBMC;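 further: total protein by sulforhodamine B absorbance as a cytotoxicity measure; measured one day after compound addition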
Summary of the method: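 Co-culture of human umbilical vein endothelial cells and PBMC, read 24 h after dosing. Total protein by 0.1% SRB staining after 10% TCA fixation, absorbance at 560 nm; bidirectional fit against DMSO.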

[16] = read-out: Interleukin-1 alpha (IL1a), IL1A (gene 3552); assay: BSK_LPS_IL1a: BioMAP Diversity Plus: LPS Assay for Interleukin-1 alpha (IL1a) Biomarker Activity (AID 2283080); details: primary human HUVEC with PBMC; actives raise or lower the signal
Summary of the method: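 Human umbilical vein endothelial cells co-cultured with PBMC and stimulated with LPS; IL-1a measured by ELISA 24 h after dosing. Bidirectional fitting against DMSO; cytotoxicity checked by SRB staining in parallel cultures.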

[17] = read-out: Monocyte Chemoattractant Protein-1 (MCP1), CCL2 (gene 6347); assay: BSK_LPS_MCP1: BioMAP Diversity Plus: LPS Assay for Monocyte Chemoattractant Protein-1 (MCP1) Biomarker Activity (AID 2283081); details: primary human HUVEC with PBMC; actives raise or lower the signal;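 on AC50: secreted MCP-1 protein quantified by ELISA in culture supernatant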
Summary of the method: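 Human umbilical vein endothelial cells co-cultured with PBMC, LPS-stimulated; secreted MCP-1 measured by ELISA 24 h after compound addition. Bidirectional curve fitting against DMSO baseline; SRB total-protein staining in parallel cultures for cytotoxicity.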

[18] = BSK_LPS_PGE2: BioMAP Diversity Plus: LPS Assay for Prostaglandin E2 (PGE2) Biomarker Activity (AID 2283082); details: primary human HUVEC with PBMC; actives raise or lower the signal;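 on AC50: secreted prostaglandin E2 measured by ELISA in LPS-stimulated co-culture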
Summary of the method: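 PGE2 release measured by ELISA in an LPS-activated co-culture of human umbilical vein endothelial cells and peripheral blood mononuclear cells, read at 24 h post-dosing. DMSO served as baseline for bidirectional curve fitting.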

[19] = read-out: Macrophage colony-stimulating factor (MCSF), CSF1 (gene 1435); assay: BSK_LPS_MCSF: BioMAP Diversity Plus: LPS Assay for Macrophage colony-stimulating factor (MCSF) Biomarker Activity (AID 2283083); details: primary human HUVEC with PBMC; actives raise or lower the signal
Summary of the method: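 HUVEC–PBMC co-culture, M-CSF measured by ELISA 24 h after chemical dosing. Fitted in both directions relative to DMSO as negative control; overt cytotoxicity assessed by SRB total-protein staining in parallel cultures.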

[20] = read-out: Vascular cell adhesion molecule 1 (VCAM1), VCAM1 (gene 7412); assay: BSK_hDFCGF_VCAM1: BioMAP Diversity Plus: hDFCGF Assay for Vascular cell adhesion molecule 1 (VCAM1) Biomarker Activity (AID 2283065); details: primary human foreskin fibroblasts; actives raise or lower the signal
Summary of the method: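 Human foreskin fibroblast primary cells dosed with chemical, VCAM-1 measured by ELISA at 24 h. Bidirectional curve fitting relative to DMSO as negative control/baseline.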

Measured: AC50

Chain of E-selectin (Homo sapiens) (P16581 whole entry, looked up): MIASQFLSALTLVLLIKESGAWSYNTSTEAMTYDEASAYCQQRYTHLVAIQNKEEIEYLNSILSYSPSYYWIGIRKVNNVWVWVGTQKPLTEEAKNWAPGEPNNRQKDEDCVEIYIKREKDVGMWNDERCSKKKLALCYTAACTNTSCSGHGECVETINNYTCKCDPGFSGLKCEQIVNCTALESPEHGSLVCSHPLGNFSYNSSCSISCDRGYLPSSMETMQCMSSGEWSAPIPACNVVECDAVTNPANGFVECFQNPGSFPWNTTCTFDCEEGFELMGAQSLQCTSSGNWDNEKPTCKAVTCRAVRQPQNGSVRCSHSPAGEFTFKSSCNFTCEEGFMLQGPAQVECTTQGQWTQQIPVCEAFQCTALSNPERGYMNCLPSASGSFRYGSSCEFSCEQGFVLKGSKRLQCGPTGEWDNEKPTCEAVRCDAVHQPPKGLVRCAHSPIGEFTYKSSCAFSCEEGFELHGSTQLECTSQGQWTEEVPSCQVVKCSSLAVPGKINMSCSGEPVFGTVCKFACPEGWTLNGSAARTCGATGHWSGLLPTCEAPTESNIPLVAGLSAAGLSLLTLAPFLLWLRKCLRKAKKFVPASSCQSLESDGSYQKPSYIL

CCCCC(CC)COP(=O)(Oc1ccccc1)Oc1ccccc1 (configuration not stated)
inactive: [3] | [4] | [9] | [18]
active: [1] 6.33 µM | [2] 6.48 µM | [5] 20 µM | [6] 5.46 µM | [7] 6.54 µM | [8] 5.46 µM | [10] 3.71 µM | [11] 4.9 µM | [12] 13.5 µM | [13] 20 µM | [14] 20 µM | [15] 20 µM | [16] 20 µM | [17] 7.43 µM | [19] 8.19 µM

CCC1(c2ccccc2)C(=O)N=C(O)NC1=O (configuration not stated)
not listed: [20]
inactive: all other assays above

CC(C)Nc1ccc(Nc2ccccc2)cc1
active: [1] 11.4 µM | [2] 7.9 µM | [3] 20 µM | [4] 32.7 µM | [6] 24.4 µM | [7] 28.9 µM | [8] 17.3 µM | [9] 33.3 µM | [10] 20 µM | [11] 31.6 µM | [12] 14 µM | [13] 12.9 µM | [14] 20 µM | [15] 15.8 µM | [16] 9.74 µM | [17] 10.1 µM | [18] 0.0166 µM | [19] 8.91 µM

CCCCc1ccccc1
not listed: [3] | [20]
inactive: all other assays above

CCCCCCCc1ccc(O)cc1
active: [1] 33.6 µM | [2] 30.3 µM | [3] 33.3 µM | [4] 29 µM | [6] 30.4 µM | [7] 32.2 µM | [8] 31.7 µM | [9] 29.6 µM | [10] 30.5 µM | [12] 30.9 µM | [13] 35.8 µM | [14] 35.1 µM | [15] 37.2 µM | [16] 31.2 µM | [17] 36.5 µM | [18] 2.95 µM | [19] 32 µM

ClC(Cl)c1ccccc1
not listed: [5] | [20]
inactive: all other assays above

CC(C)(C)OOC(C)(C)C
not listed: [2] | [3]
inactive: all other assays above
